These results are taken from PubChem BioAssay (NCATS).

A number with no mark means an inactive call. Records with an inconclusive call do not appear. Calls of active or inactive are those of the source. Unless noted, calls follow the shape of the dose curve; as a rule, active = well fitted curve in the direction sought with a large enough effect; inconclusive = small, poorly fitted or top-dose-only effect, or another doubt; inactive = no such curve, though single readings can be large; an effect the other way counts as inactive or inconclusive.

For assay [1], the target named is Glutathione peroxidase 1 (Homo sapiens) (UniProt P07203). Put plainly: Primary qHTS Assay for Inhibitors of Recombinant Selenoprotein Glutathione Peroxidase 1 (GPX1) (AID 1845191). Also: nearly all actives have a fitted effect of over 65% in size. Summed up:
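NADPH consumption tracked by fluorescence at 340/450 nm between t=0 and t=15 min, room temperature. Final mix: 10 nM GPX1, 100 nM glutathione reductase, 1 mM GSH, 0.5 mM NADPH, 0.5 mM cumene hydroperoxide, 0.01% BSA; 30 min compound–enzyme preincubation.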
(In qHTS, concentration-response curves come from the screen itself.)

Assay [2] addresses Cytochrome P450 1A2 (Homo sapiens) (UniProt P05177). As to the kind of experiment: p450-cyp1a2 (AID 410; calls by dose curve; also: potency is read from the fitted curve at half-maximal effect). An outline of the steps:
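Read-out is luminescence from luciferin produced by CYP1A2 demethylation of Luciferin-ME (100uM, at Km). Detection reagent stopped the 60 min NADPH-dependent reaction; signals were normalized to 57 uM furafylline.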

The nature of assay [3]: NFAT Signaling Pathway (AID 444; active = well fitted curve in either direction with a large enough effect, not every such curve was filed as active;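 also: carbachol stimulus at about its EC50 of 1 µM final; % is scaled to controls: 0 for no effect and ±100 for the full control effect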). Particulars: Jurkat NFAT-bla M1, carbachol, beta-lactamase ratio, 5 h; at 7.69 µM (top of the series) unless noted. Summed up: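 Read-out: CCF4 FRET ratio (460 nm/530 nm) after 1 h RT dye loading, used for %activity and AC50 from titration series. Cells: Jurkat NFAT-β-lactamase/M1 line, treated with compound plus 1 uM carbachol for 5 h, 37 °C.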

Assay [4] is described as follows: Stat Signaling Pathway (AID 446; active = well fitted curve in either direction with a large enough effect, not every such curve was filed as active;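 also: ME-180 cervical cancer cells given 40 pM IL-6 alongside compound; SIE-controlled beta-lactamase reporter measured as 460/530 nm FRET emission ratio; % is scaled to controls: 0 for no effect and ±100 for the full control effect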). Summed up: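 FRET read-out (405 nm excitation, 460/530 nm emission) of a beta-lactamase reporter under a STAT-inducible element in ME-180 cervical carcinoma cells. Cells with compound receive 40 pM IL-6 for 5 h. Values are normalised to AC90 stimulation and AC90 JAK-inhibitor controls.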
The target in assay [5] is Glucocorticoid receptor (Homo sapiens) (UniProt P04150). Put plainly: GR-GFP Redistribution (AID 450;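 active = compounds whose dose series gives a full or clear partial fitted curve of increased nuclear translocation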; also: potency is read from the fitted curve at half-maximal effect). Particulars: U2OS GR-GFP nuclear translocation, laser cytometry, 2 h.
Glucocorticoid receptor (Homo sapiens), sequence (P04150 whole entry, looked up): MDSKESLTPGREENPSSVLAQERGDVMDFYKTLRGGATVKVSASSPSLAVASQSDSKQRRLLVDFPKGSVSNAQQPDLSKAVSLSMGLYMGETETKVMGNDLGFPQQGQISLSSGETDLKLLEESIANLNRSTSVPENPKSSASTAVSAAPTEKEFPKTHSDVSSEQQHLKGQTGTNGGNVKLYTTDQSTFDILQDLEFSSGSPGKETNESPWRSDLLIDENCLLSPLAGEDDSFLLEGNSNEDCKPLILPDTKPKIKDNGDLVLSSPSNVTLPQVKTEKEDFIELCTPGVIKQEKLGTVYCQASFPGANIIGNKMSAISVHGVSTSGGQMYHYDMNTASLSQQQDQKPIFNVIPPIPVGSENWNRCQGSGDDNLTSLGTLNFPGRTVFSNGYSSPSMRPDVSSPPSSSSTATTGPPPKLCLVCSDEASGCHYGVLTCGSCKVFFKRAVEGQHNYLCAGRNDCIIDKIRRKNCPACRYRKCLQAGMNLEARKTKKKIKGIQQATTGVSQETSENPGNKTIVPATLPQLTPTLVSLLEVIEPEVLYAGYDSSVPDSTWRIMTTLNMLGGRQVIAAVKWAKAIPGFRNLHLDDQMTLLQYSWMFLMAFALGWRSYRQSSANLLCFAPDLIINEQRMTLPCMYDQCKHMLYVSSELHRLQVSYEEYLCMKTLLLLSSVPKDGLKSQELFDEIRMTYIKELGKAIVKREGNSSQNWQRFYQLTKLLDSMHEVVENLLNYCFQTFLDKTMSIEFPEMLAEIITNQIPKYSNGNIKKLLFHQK
Assay [6] shares this target. Put plainly: GR-EFC Redistribution (AID 451; calls by dose curve; also: potency is read from the fitted curve at half-maximal effect). Particulars: CHO-K1 GR-EFC translocation, beta-gal luminescence, 2 h. Summed up:
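Translocation of GR-ED fusion to nuclear EA restores b-gal, read by luminescence after 1 h room-temperature detection. Engineered CHO-K1 biosensor cells, 1,000/well, exposed 2 h at 37 C to titrations up to 46 uM final.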

Assay [7] addresses Mitogen-activated protein kinase 10 (Mus musculus) (UniProt Q61831). Put plainly: JNK3 AlphaScreen Assay (AID 530; active = well fitted curve in either direction with a large enough effect, not every such curve was filed as active;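 also: kinase came from lysate of stimulated human HepG2 cells; signal reports phosphorylation of biotinylated GST-cJun 1-79 at Ser73 with 10 µM ATP; % is scaled to controls: 0 for no effect and ±100 for the full control effect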). An outline of the steps: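 Kinase buffer: 20 mM Tris-HCl pH 7.6, 10 mM MgCl2, 1 mM DTT, 0.1 mM Na3VO4, 0.01% Tween-20; ATP 10 uM. Substrate biotin-GST-cJun(1-79), enzyme from activated HepG2 lysates. Detection by Ser73 phospho-antibody AlphaScreen.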
A general note: Bead proximity is the source of the signal in Alpha formats.

Assay [8] addresses 3',5'-cyclic-AMP phosphodiesterase 4B (Homo sapiens) (UniProt Q07343). Put plainly: qHTS Assay for Inhibitors of PDE-IV (AID 607; active = well fitted activation curve with a large enough effect in the main read-out, with a control signal flat, not every such curve was filed as active; also: % of control where 0% means no effect). An outline of the steps: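 Cell-based read-out of cAMP via a modified cyclic nucleotide-gated channel and membrane potential dye (535/590 nm) in HEK293 cells expressing PDE4 endogenously. Compounds tested up to 22.9 uM final; 100 uM RO 20-1724 reference.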

Assay [9] concerns the target Cytochrome P450 3A4 (Homo sapiens) (UniProt P08684). As to the kind of experiment: qHTS Assay for Activators of Cytochrome P450 3A4 (AID 885). Also: nearly all actives have a fitted effect of over 65% in size. Summed up:
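Luminescent readout of luciferin formed from 25 uM Luciferin-PPXE (KM level) by 20 nM CYP3A4 in 200 mM KPO4, with 60 min NADPH-driven reaction at room temperature after 10 min compound exposure. Ketoconazole (57 uM) defined 100% inhibition.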

The target in assay [10] is Dual specificity protein kinase CLK4 (Homo sapiens) (UniProt Q9HAZ1). As to the kind of experiment: qHTS Assay for Inhibitors of CDC-like Kinase 4 (ADP-FP Assay) (AID 1795).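 Also: recombinant human CLK4 phosphorylating RS repeat peptide at 1 µM ATP; % is scaled to controls: 0 for no effect and ±100 for the full control effect; nearly all actives have a fitted effect of over 60% in size.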 An outline of the steps:
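Kinase activity was followed as ADP output, converted from fluorescence polarization with a calibration curve. Reactions ran one hour at low ATP (1 uM) with RS peptide substrate.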

For assay [11], the target named is Ubiquitin carboxyl-terminal hydrolase 1 (Homo sapiens) (UniProt O94782). As to the kind of experiment: Inhibitors of USP1/UAF1: Pilot qHTS (AID 504865).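 Also: rhodamine fluorescence freed from ubiquitin-rhodamine substrate followed over time; top concentration of the series differs between compounds; % is scaled to controls: 0 for no effect and ±100 for the full control effect; nearly all actives have a fitted effect of over 35% in size.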 Summed up: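 Enzyme-free wells gave the negative control, while test wells held 1nM USP1/UAF1 preincubated with compound for 15 min at room temperature. Ub-Rho at 150nM final started the reaction, and fluorescence at 480/540 nm was recorded kinetically.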
Ubiquitin carboxyl-terminal hydrolase 1 (Homo sapiens), sequence (O94782 whole entry, looked up): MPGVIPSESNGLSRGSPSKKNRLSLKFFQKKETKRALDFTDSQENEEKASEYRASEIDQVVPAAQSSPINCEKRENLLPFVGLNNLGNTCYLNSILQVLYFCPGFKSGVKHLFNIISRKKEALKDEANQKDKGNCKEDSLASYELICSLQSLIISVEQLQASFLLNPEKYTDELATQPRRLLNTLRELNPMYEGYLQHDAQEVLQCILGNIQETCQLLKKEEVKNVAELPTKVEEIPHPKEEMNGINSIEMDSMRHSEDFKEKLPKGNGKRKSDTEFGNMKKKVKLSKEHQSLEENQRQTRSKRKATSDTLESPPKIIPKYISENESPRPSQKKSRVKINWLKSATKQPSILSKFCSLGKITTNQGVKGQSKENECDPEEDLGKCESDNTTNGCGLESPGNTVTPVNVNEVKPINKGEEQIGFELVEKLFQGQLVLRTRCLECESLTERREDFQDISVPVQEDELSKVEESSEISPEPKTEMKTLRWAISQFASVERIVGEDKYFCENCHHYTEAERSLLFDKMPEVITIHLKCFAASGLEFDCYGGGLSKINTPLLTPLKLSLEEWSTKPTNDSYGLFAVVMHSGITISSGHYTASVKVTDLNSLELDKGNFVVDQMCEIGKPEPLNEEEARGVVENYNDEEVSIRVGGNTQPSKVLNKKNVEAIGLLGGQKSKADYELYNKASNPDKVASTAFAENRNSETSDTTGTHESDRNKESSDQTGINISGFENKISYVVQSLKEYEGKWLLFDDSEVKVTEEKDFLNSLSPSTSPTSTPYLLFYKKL

The nature of assay [12]: AP1 Signaling Pathway (AID 357; active = well fitted curve in either direction with a large enough effect, not every such curve was filed as active; also: % is scaled to controls: 0 for no effect and ±100 for the full control effect). Particulars: ME-180 AP-1-bla reporter, EGF-induced, beta-lactamase ratio, 5 h; at 7.69 µM (top of the series) unless noted. An outline of the steps: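 AP-1-bla ME-180 cells with beta-lactamase reporter under AP-1 response element, stimulated with EC50 EGF; compounds titrated, 5 hours at 37 degrees Celsius. CCF4 read at 460/530 nm ratio; positive and negative modulators judged by AC50.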

Assay [13] has as its target Cytochrome P450 3A4 (Homo sapiens) (UniProt P08684). Put plainly: qHTS Assay for Inhibitors and Substrates of Cytochrome P450 3A4 (AID 884). Also: potency is read from the fitted curve at half-maximal effect; nearly all actives have a fitted effect of over 50% in size. Summed up: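 Luminescent readout of luciferin produced by CYP3A4 (20 nM) dealkylation of Luciferin-PPXE, 25 uM (its KM). NADPH-driven reaction ran 60 min at RT after 10 min compound preincubation; data scaled to 57 uM ketoconazole as 100% inhibition.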

Assay [14] deals with Lysosomal acid glucosylceramidase (Homo sapiens) (UniProt P04062). Put plainly: Glucocerebrosidase-p2 (AID 348; in the data active = potency below about 10 µM; also: potency is read from the fitted curve at half-maximal effect). As to conditions: purified GBA, blue fluorogenic substrate, 40 min. An outline of the steps: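 Normal human glucocerebrosidase (0.2 nM) with blue fluorogenic substrate (80 uM final) in citrate/phosphate pH 5.9 with 10mM sodium taurocholate, 0.01% tween-20; 40 min RT, NaOH/glycine stop; fluorescence Ex 365/Em 440; AC50 from a titration from 0.6 nM upwards.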
Lysosomal acid glucosylceramidase (Homo sapiens), sequence (P04062 whole entry, looked up): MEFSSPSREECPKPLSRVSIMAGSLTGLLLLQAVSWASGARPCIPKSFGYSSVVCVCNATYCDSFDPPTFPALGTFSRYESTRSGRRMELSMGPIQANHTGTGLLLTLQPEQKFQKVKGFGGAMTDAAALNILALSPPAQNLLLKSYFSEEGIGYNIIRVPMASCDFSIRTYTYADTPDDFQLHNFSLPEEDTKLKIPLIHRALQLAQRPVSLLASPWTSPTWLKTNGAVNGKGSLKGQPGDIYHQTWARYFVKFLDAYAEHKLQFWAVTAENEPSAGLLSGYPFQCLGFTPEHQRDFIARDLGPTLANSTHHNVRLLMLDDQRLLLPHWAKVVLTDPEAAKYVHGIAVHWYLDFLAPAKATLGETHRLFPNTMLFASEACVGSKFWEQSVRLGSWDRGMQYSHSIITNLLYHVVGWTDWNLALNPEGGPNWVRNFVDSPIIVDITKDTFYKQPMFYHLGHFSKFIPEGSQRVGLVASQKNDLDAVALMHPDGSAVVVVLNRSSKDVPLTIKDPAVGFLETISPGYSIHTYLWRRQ

Assay [15] is described as follows: qHTS Assay for Identification of Small Molecule Agonists for Hypoxia Response Element Signaling Pathway (AID 914; active = well fitted activation curve with a large enough effect in the signal ratio, with a control signal flat, not every such curve was filed as active; the % refers to the signal ratio; also: % of control where 0% means no effect). Particulars: ME-180 (cervical carcinoma) HRE-bla reporter, beta-lactamase ratio, CoCl2, 17 h; activation: stronger effect = higher value. Summed up: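 A beta-lactamase reporter under hypoxia response element control in ME-180 cells served as the system. Compound titrations plus EC50 CoCl2 ran 17 h at 37 degrees Celsius; AC50 values were fitted from %Activity.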

For assay [16], the target named is Phospholipid hydroperoxide glutathione peroxidase GPX4 (Homo sapiens) (UniProt P36969). Put plainly: Primary qHTS Assay for Inhibitors of Recombinant Selenoprotein Glutathione Peroxidase 4 (GPX4) (AID 1845192). Also: nearly all actives have a fitted effect of over 65% in size. Summed up:
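NADPH consumption followed by fluorescence at 340/450 nm, t=0 and after 15 min at room temperature. Reaction started with cumene hydroperoxide (0.5 mM final) after 30 min compound–GPX4 preincubation; final 200 nM GPX4, 100 nM GR, 1 mM GSH, 0.5 mM NADPH.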

Phospholipid hydroperoxide glutathione peroxidase GPX4 (Homo sapiens), sequence (P36969 whole entry, looked up): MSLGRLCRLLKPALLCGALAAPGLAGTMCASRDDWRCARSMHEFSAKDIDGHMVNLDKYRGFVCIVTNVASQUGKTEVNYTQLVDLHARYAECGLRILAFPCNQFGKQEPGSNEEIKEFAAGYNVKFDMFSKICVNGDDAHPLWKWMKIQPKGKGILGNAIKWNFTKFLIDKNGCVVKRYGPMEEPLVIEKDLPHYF
Cytochrome P450 3A4 (Homo sapiens), sequence (P08684 whole entry, looked up): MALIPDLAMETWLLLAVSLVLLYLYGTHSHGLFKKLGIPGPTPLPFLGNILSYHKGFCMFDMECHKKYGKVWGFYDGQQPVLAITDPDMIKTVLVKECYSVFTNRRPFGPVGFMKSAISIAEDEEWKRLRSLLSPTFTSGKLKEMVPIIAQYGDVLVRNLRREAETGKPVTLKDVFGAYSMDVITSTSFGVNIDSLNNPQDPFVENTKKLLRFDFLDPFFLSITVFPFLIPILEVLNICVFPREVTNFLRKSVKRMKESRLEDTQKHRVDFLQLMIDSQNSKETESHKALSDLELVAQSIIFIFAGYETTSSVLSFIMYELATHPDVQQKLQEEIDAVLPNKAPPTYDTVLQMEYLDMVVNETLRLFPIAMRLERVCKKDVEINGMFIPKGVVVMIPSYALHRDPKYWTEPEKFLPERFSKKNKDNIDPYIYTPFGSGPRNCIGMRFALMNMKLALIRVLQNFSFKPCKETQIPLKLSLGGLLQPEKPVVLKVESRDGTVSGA
Dual specificity protein kinase CLK4 (Homo sapiens), sequence (Q9HAZ1 whole entry, looked up): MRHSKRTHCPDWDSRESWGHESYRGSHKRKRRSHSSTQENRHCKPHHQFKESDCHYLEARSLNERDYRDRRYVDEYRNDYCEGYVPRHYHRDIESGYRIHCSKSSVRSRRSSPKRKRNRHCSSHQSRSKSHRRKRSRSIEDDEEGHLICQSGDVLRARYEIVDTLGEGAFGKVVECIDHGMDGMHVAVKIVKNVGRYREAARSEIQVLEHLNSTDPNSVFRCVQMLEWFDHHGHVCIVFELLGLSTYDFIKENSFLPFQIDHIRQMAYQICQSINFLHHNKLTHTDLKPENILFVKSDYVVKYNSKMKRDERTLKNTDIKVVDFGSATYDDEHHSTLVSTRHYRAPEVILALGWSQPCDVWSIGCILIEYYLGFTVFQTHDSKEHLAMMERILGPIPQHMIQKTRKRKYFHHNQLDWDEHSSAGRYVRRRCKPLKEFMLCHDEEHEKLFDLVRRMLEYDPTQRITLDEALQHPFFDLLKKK
Glutathione peroxidase 1 (Homo sapiens), sequence (P07203 whole entry, looked up): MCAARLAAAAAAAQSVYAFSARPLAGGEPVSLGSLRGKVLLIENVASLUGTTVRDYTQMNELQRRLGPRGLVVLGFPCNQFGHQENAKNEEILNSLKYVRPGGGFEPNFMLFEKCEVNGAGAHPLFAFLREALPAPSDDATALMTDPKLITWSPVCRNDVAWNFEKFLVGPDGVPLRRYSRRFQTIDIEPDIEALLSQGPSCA
Cytochrome P450 1A2 (Homo sapiens), sequence (P05177 whole entry, looked up): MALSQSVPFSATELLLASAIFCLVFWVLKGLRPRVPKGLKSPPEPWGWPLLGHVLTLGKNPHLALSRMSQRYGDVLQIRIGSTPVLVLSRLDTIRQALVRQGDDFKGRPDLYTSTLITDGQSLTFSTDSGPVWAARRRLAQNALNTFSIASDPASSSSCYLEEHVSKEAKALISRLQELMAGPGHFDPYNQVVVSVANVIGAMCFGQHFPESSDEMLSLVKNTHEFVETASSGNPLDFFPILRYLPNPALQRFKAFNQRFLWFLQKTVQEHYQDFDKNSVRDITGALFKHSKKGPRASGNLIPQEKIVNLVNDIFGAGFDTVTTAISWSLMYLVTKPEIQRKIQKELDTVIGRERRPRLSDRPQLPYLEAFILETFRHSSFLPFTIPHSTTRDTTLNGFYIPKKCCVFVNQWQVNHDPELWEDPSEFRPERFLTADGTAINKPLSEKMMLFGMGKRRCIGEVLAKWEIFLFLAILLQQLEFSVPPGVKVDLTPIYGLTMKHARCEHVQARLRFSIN
3',5'-cyclic-AMP phosphodiesterase 4B (Homo sapiens), sequence (Q07343 whole entry, looked up): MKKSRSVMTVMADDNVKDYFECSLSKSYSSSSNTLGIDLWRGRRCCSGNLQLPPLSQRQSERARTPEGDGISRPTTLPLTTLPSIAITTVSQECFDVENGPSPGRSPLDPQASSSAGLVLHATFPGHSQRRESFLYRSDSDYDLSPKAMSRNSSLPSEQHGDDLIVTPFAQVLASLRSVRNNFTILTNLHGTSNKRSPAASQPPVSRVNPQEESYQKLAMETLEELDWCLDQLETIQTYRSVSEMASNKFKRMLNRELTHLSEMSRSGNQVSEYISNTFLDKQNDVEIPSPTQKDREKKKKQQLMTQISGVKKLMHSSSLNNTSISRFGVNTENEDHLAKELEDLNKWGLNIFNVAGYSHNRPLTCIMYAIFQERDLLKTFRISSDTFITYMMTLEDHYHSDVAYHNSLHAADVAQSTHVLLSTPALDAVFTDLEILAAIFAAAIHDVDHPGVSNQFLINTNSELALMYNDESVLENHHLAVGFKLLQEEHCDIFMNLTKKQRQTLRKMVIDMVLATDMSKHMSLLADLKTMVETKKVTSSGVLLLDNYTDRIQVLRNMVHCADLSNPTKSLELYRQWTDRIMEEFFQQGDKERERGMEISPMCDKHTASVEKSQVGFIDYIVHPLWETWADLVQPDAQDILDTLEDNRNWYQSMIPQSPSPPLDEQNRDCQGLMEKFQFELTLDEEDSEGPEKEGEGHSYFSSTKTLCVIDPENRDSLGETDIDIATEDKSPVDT

`Fc1ccc(N2CCN(c3nc4ccccc4c4nc(-c5ccccc5)nn34)CC2)cc1`: the Potency entry in assay [1] was “inactive”.
Still for that read-out and setting: the entry for `COc1ccc(-c2c(C)nn3c4c(cnc23)C(=O)CC(c2ccc(C)cc2)C4)cc1` (stereo not given) is “inactive”.
Turning to `O=C1COc2c(CCNCCN(C(=O)CCNCCc3ccc(Cl)c(Cl)c3)C3CCCCC3)ccc(O)c2N1`, in assay [1], the Potency result was “inactive”.
On to `COc1cccc(C(c2sc3nc(-c4ccco4)nn3c2O)N2CCN(C)CC2)c1` (stereo not given), for which the Potency result in [1] is “inactive”.
Still for that read-out and setting: the entry for `C=C1C/C(=C\C=C2/CCC[C@]3(C)[C@@H]([C@H](C)/C=C/C(C)C(C)C)CC[C@@H]23)[C@@H](O)C[C@@H]1O` (stereo not given in full) is “inactive”.
For the molecule `CN(C)Cc1ccccc1-c1ccc2ncnc(N(C)C)c2c1`, the Potency in assay [2] was 12.6 µM (active); in [5] it was above 46 µM; in assay [6], above 46 µM. Also, the activity change, negative = inhibition in [3] was -2.16%. Besides, the result in [4] and in assay [9] was inactive. Moreover, the Potency result in assay [7], in assay [8], in assay [10] and in assay [11] was “inactive” in each case.
Consider `Cc1ccccc1-c1nc(Nc2ccncc2)c2ccccc2n1`, for which the figures for the activity change, negative = inhibition in assay [12] and in assay [3] were -17.3% and 6.78%, respectively. For the same molecule, the Potency in [2] was 0.794 µM (active); in [5], above 46 µM; in assay [6] it was above 46 µM; in assay [13] it was 6.31 µM (active). Moreover, the outcome in assay [4] and in assay [9] was inactive. The Potency result in assay [7] and in [10] was “inactive” in each case.
On to `COc1ccc(C[C@H](NC(=O)[C@H](C)NC(=O)CN2CCOCC2)C(=O)N[C@@H](Cc2ccccc2)C(=O)[C@@]2(C)CO2)cc1`, for which the Potency entry in assay [1] was “inactive”.
`O=C(Cn1ncc2c1-c1ccccc1OC2)N1CCN(c2ccccc2)CC1`: in assay [1], the Potency entry was “inactive”.
Same read-out and setting: the entry for `O=S(=O)(Nc1cccc(-c2ccc(N3CCOCC3)nn2)c1)c1cc(C(F)(F)F)ccc1Cl` is “inactive”.
For `COc1ccccc1CNc1nc(-c2ccc(C(=O)N(C)C)cc2)nc2ccccc12`, the Potency in assay [14] was above 11.4 µM; in assay [5], above 46 µM; in assay [6] it was above 46 µM. In assay [3], the activity change, negative = inhibition was -1.92%. Besides, in [4], the molecule was classed as inactive. Besides, the Potency result in assay [7], in assay [10] and in [11] was “inactive” each time. For the same molecule, the activation in assay [15] was 25.3%.
On to `COc1ccc(S(=O)(=O)ON=C2C=C(C)C(=O)C(C)=C2)cc1`, for which, in [1], the Potency entry was “inactive”.
Turning to `CCCCCCCCN=C(N)NC(N)=NCc1ccc(Cl)c(Cl)c1`, the Potency entry in assay [1] and in assay [16] was “inactive” each time.
For the molecule `CCCCCCCCCCCC(=O)OCN1C(=O)CCc2ccc(OCCCCN3CCN(c4cccc(Cl)c4Cl)CC3)cc21`, the Potency entry in assay [1] and in [16] was “inactive” each time.
Consider `C[N+]1(C)[C@@H]2CC(OC(=O)C(O)(c3cccs3)c3cccs3)C[C@H]1[C@H]1O[C@@H]12` (stereo not given in full), for which the Potency result in [1] and in assay [16] was “inactive” throughout.
Turning to `CN(CC(O)CO)C(=O)c1c(I)c(NC(=O)C(CO)CO)c(I)c(C(=O)N(C)CC(O)CO)c1I` (stereo not given), the Potency entry in assay [1] and in assay [16] was “inactive” in each case.
For `O=C(O[C@H]1C[N+]2(CCCOc3ccccc3)CCC1CC2)C(O)(c1cccs1)c1cccs1`, the Potency result in [1] and in assay [16] was “inactive” each time.
On to `CCCCCC(O)/C=C/[C@@H]1C(CCCCCCC(=O)O)C(=O)C[C@@H]1O` (stereo not given in full), for which the Potency result in assay [1] and in assay [16] was “inactive” in each case.
With `Cn1cc(OCC(O)CNC(C)(C)C)c2ccccc2c1=O` (stereo not given), the Potency entry in assay [1] and in [16] was “inactive” throughout.
In the case of `CC(C)CCC[C@@H](C)[C@H]1CC[C@H]2[C@@H]3CC=C4C[C@@H](O)CC[C@]4(C)[C@@H]3CC[C@]12C`, the Potency result in assay [1] and in assay [16] was “inactive” in each case.
With `O=C(O)C(O)[C@H](O)[C@H](O)[C@H](O)[C@H](O)CO` (stereo not given in full), the Potency result in assay [1] and in assay [16] was “inactive” throughout.
With `N#Cc1c(N2C[C@@H]3NCCO[C@H]3C2)c(F)cc2c(=O)c(C(=O)O)cn(C3CC3)c12`, the Potency result in [1] and in [16] was “inactive” each time.
In the case of `OCc1cc(C(O)CNCCCCCCOCCOCc2c(Cl)cccc2Cl)ccc1O` (stereo not given), the Potency result in assay [1] and in assay [16] was “inactive” each time.
Consider `CCNC(=O)CCC/C=C\C[C@@H]1[C@@H](/C=C/[C@@H](O)CCc2ccccc2)[C@H](O)C[C@@H]1O`, for which the Potency entry in [1] and in assay [16] was “inactive” throughout.
As to `CO[C@@H]1C[C@H](O[C@H]2[C@H](C)[C@H](O[C@@H]3O[C@@H](C)C[C@@H](N(C)C)[C@H]3OC(C)=O)[C@H](C)C[C@]3(CO3)C(=O)[C@H](C)[C@H](OC(C)=O)[C@H](C)[C@H](C)OC(=O)[C@@H]2C)O[C@H](C)[C@H]1OC(C)=O`, the Potency entry in assay [1] and in assay [16] was “inactive” each time.
For the molecule `CCCCCCCCCCCCCCCC(=O)OCC=C(C)C=CC=C(C)C=CC1=C(C)CCCC1(C)C`, the Potency result in assay [1] and in [16] was “inactive” throughout.
`NS(=O)(=O)c1ccc(-n2nc(C(F)(F)F)cc2-c2ccc(F)cc2)cc1`: the Potency entry in assay [1] and in [16] was “inactive” throughout.
In the case of `O=C(O)C(O)C(O)C(=O)O` (stereo not given), the Potency entry in [1] and in assay [16] was “inactive” each time.
